Out of some 16,000 compounds screened, about 260 (1.6%) were called active. Another 14% or so got no clear call; they are omitted. The call rests on the fitted dose curve; in most records, active means well fitted inhibition curve with a large enough effect; inconclusive means small, poorly fitted or top-dose-only effect; inactive means no such curve, though single readings can be large or run the other way. Shown is part of a subset that was picked to be rich in actives. A call without a number means that no potency is given here.
Each compound was assayed against Rap guanine nucleotide exchange factor 4 (Homo sapiens) (UniProt Q8WZA2) (assay: Validation qHTS for antagonist of cAMP-regulated guanine nucleotide exchange factor 4 (EPAC2)). Details: EPAC2 Rap1B BODIPY-GDP exchange, fluorescence; series mostly up to 112 µM.
Text: Principle Investigator: Xiaodong Cheng Ph.D. The University of Texas Medical Branch, […], TX MLPCN Grant: NS066510 In multi-cellular eukaryotic organisms, the effects of cAMP are transduced by two ubiquitously-expressed intracellular cAMP receptors, the classic protein kinase A/cAMP-dependent protein kinase (PKA/cAPK) and the more recently discovered exchange protein directly activated by cAMP/cAMP-regulated guanine nucleotide exchange factor (EPAC/cAMP-GEF). Both PKA and EPAC are ubiquitously expressed in all tissues, and an increase in intracellular cAMP levels will lead to the activation of both PKA and EPAC. Therefore, careful dissections of the individual role and relative contribution of EPAC and PKA within the overall cAMP signaling in various model systems are critical for further elucidating the mechanism of cAMP signaling. To date no EPAC-specific antagonists and agonist, as well as isoform-specific agonists have been reported, and developing EPAC-specific pharmacological probes to determine the physiological functions that EPAC play in the overall cAMP-mediated signaling remains a major challenge within the research field. Furthermore, identified regulators of EPAC may lead to new mechanism-based therapeutic strategies specifically targeting the EPAC / cAMP-signaling components as EPAC has been implicated to play important roles in major human pathological conditions such as diabetes, heart disease, and cancer. This qHTS will be used to screen the Molecular Libraries Small Molecule Repository (MLSMR) as a concentration-titration series using the NCGC unique quantitative screening (qHTS) platform to find activators for EPAC1. In addition, this assay will also be used as a counterscreen for the EPAC2 qHTS. This fluorescent based assay is developed and validated for EPAC1 that measures exchange using EPAC effector Rap1 complex with BODIPY-GDP, a GDP analog with a tethered fluorophores. Activators are identified by monitoring the change in fluorescence signal as the exchanged free BODIPY-GDP has a reduced fluorescence compared to Rap1-bound BODIPY-GDP. Increase in signal (activation) is the desired outcome for the EPAC1 agonist while no activity in this assay is desired for the EPAC2 agonist counterscreen. Reference: [1] de Rooij, J., Zwartkruis, F. J., Verheijen, M. H., Cool, R. H., Nijman, S. M., Wittinghofer, A., and Bos, J.L. (1998) Nature 396, 474-477.
Briefly, three uL of reagents (100 nM EPAC2, 250 nM RAP1B-BODIPY-GDP, 50 uM GDP) were dispensed into a 1536-well Greiner black solid-bottom medium binding assay plate. Controls and test compounds (23 nL) were transferred to the plate via a Kalypsys pin tool equipped with a 1536-pin array. The plates were centrifuged at 1,000 rpm for 15 seconds followed by 5 minute incubation at room temperature. The assay plates were read at 5 minute intervals for 30 minutes in the ViewLux plate reader using 480nm excitation and 540nm emission filters. The results were normalized to the agonist positive control of 6.5 mM cAMP.
Further: nearly all actives have a fitted effect of over 40% in size.
Potency means the concentration at half of the fitted maximal effect.

Chain of Rap guanine nucleotide exchange factor 4 (Homo sapiens) (Q8WZA2 whole entry, looked up): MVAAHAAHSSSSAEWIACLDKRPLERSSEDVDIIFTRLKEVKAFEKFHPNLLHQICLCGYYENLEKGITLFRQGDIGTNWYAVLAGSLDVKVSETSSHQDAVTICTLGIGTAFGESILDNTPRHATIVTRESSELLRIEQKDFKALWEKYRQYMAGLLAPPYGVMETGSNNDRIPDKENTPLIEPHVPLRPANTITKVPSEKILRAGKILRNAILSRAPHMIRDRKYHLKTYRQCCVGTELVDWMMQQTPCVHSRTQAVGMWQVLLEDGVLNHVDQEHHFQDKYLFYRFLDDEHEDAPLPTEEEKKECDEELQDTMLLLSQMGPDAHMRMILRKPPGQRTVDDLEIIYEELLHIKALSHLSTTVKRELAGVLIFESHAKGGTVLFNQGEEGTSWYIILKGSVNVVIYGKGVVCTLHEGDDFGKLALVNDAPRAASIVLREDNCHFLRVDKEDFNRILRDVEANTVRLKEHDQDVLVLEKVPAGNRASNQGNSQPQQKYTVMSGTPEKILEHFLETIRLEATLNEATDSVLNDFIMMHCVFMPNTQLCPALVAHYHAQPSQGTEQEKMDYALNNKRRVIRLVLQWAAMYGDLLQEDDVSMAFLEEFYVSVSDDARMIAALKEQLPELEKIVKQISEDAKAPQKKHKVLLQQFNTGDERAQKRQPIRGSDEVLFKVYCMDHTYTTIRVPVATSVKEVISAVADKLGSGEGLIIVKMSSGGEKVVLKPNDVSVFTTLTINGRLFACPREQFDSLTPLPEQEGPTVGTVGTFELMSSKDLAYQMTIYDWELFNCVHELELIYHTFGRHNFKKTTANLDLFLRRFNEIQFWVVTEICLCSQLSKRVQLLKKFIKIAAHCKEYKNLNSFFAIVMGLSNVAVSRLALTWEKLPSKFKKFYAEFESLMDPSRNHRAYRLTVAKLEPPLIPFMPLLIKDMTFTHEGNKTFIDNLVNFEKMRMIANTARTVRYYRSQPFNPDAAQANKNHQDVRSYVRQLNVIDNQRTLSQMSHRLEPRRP

SMILES | Potency
Cc1c(O)cc(O)c2c(=O)c(-c3ccc(O)cc3)coc12 | inactive
CC(C)=CCC/C(C)=C/CC/C(C)=C/CC/C(C)=C/CO | inactive
Cn1c(=O)c(-c2ccccc2)nc2cnc(N3CCNCC3)nc21 | inactive
CN(C)CCc1c[nH]c2ccc(Cn3cncn3)cc12 | inactive
O=c1c(-c2ccc(F)cc2)nc2cnc(N3CCNCC3)nc2n1Cc1cccs1 | inactive
CC(C)N1C[C@@H](NCc2ccccc2O)C[C@H]1C(=O)N1CCN(c2cccc(C(F)(F)F)c2)CC1 | inactive
c1ccc(CNc2ncncc2-c2cccnc2)cc1 | inactive
COC(=O)c1c(OCc2ccc(F)cc2)cc(=O)n2c1CCN(Cc1ccc3cccnc3c1)CC2 | inactive
COc1ccc(CCCOC(Cn2ccnc2)c2ccc(OC)cc2)cc1 (centres undefined) | inactive
COc1ccccc1N1CCN(CCN2C(=O)c3ccccc3C(C)(C)C2=O)CC1 | inactive
Cc1nc2cnc(Nc3ccccc3)nc2n(C[C@H]2CCCO2)c1=O | inactive
O=C1CCN(Cc2ccc(-c3ccccc3)cc2)CCN1Cc1ccccn1 | inactive
COc1ccc2[nH]cc(CCNc3ncnc4ccc(-c5ccc(C(=O)N(C)C)cc5)cc34)c2c1 | inactive
COc1ccc2c(c1)CCc1cnc(-n3ncc(C(=O)NCCN4CCOCC4)c3C)nc1-2 | inactive
COc1ccc(CC(N)C(=O)NC2C(O)[C@H](n3cnc4c(N(C)C)ncnc43)O[C@@H]2CO)cc1 (some centres undefined) | inactive
COCCn1c(=O)c(-c2cc(F)cc(F)c2)nc2cnc(N3CCNCC3)nc21 | inactive
CCS(=O)(=O)N(C)[C@@H]1c2cc(C#N)ccc2OC(C)(C)[C@H]1O | inactive
O=C(c1csnn1)N1CCC[C@@]2(CCN(Cc3nccs3)C2)C1 | inactive
CCn1ccnc1C[C@@H]1COc2ccccc2O1 | 20 µM (active)
COc1ccccc1CNc1ccnc(-c2c(C)noc2C)n1 | inactive
Cn1cc(-c2nc3cnc(N4CCNCC4)nc3n(CCC#N)c2=O)c2ccccc21 | inactive
COC(=O)CC1C(C)(C)C(OC(C)=O)C2CC3=C4CC(=O)OC(c5ccoc5)[C@]4(C)CCC3[C@@]1(C)C2=O (some centres undefined) | inactive
Cc1noc(C)c1-c1cc(NCc2cccnc2)ncn1 | inactive
COc1ccc2[nH]cc(CCNc3ncnc4ccc(-c5ccccc5CN(C)C)cc34)c2c1 | inactive
COc1cc(=O)n2c(c1C(=O)NCc1ccco1)CCN(Cc1ccccc1)CC2 | inactive

SMILES | Potency
CCCC1C(=O)N2C(N(C)C)=Nc3ccc(C)cc3N2C1=O (centres undefined) | inactive
C[C@@H]1O[C@@H](OC[C@H]2O[C@@H](Oc3c(-c4cccc(O)c4O)oc4cc(O)cc(O)c4c3=O)[C@H](O)[C@@H](O)[C@@H]2O)[C@H](O)[C@H](O)[C@H]1O | inactive
COc1ccc(NC(=O)N2CC3(CCN(C(C)=O)CC3)C2)cc1 | inactive
O=c1c(-c2ccc(F)cc2)nc2cncnc2n1-c1ccccc1 | inactive
CC(=O)N1CCC2(CCCN(Cc3ccccc3)C2)CC1 | inactive
Cc1ccc(-c2nn(CC(C)(C)C)c3ncnc(N)c23)cc1 | inactive
COc1cc(=O)n2c(c1C(=O)NC(C)c1ccco1)CCN(Cc1cc(C)cc(C)c1)CC2 (centres undefined) | inactive
Nc1nc2c(ncn2[C@@H]2O[C@H](COP(=O)(O)OP(=O)(O)OP(=O)(O)O)[C@@H](O)C2O)c(=O)[nH]1 (some centres undefined) | inactive
C/C=C(\C)C(=O)O[C@H]1CC(C)=C2C(=O)C=C(C)C2[C@@H]2OC(=O)[C@@](C)(OC(=O)C=C(C)C)C21 (some centres undefined) | inactive
O=C(c1cccc(Cn2cccn2)c1)N1CCOc2c(cc(-c3csc4ccccc34)cc2OC2CCOC2)C1 (centres undefined) | inactive
COc1ccc(C(=O)N2CCC3(CCCN(C(c4ccccc4)c4ccccc4)C3)CC2)cc1 | inactive
COc1ccc(F)c(CN2CCC3(CCC(CNC(=O)c4ccn(C)n4)O3)CC2)c1 (centres undefined) | inactive
c1ccc2c(Nc3ccncc3)nc(-c3ccoc3)nc2c1 | inactive
C/C=C(/C)C(=O)OC1Cc2c(ccc3ccc(=O)oc23)OC1(C)C (centres undefined) | inactive
O=C(C(=O)N1CCOc2ccc(CN3CCN(Cc4ccccn4)CC3)cc2C1)c1ccccc1 | inactive
CS(=O)(=O)N1CCC2(CC1)CN(c1ccncc1)C2 | inactive
O=C(c1cccc(F)c1)N1CCC2(CC1)CCN(c1ccccc1)CC2 | inactive
COC1(C2=NCCN2)COc2ccccc2O1 (centres undefined) | inactive
O=C1c2ccccc2C(=O)C1c1ccccc1 | inactive
COc1ccccc1N1CCN(C[C@@H]2CN3C(=O)N(C)c4ccccc4C3=N2)CC1 | inactive
COc1ccccc1CNc1ncnc2ccc(-c3ccc4c(c3)OCO4)cc12 | inactive
CCNc1ncc2ncc(=O)n(CCc3ccccc3)c2n1 | inactive
Cc1cc(-c2ccnc(-n3ncc(C(=O)NCCc4ccncc4)c3C)n2)c(C)s1 | inactive
CC[N+](C)(CC)CCC[n+]1c(-c2ccccc2)c2cc(N)ccc2c2ccc(N)cc21 | 50.1 µM (active)

— PubChem BioAssay AID1645886 (National Center for Advancing Translational Sciences (NCATS), 2021)
